Results on ten molecules are retold here after PubChem BioAssay (NCATS).

Records with an inconclusive call do not appear. Entries that show only a call come without a potency. Unmarked numbers belong to inactive results. The source made the active and inactive calls. The call rests on the fitted dose curve; in most records, active means well fitted inhibition curve with a large enough effect; inconclusive means small, poorly fitted or top-dose-only effect; inactive means flat fitted curve, though single readings scatter.
Potency means the concentration at half of the fitted maximal effect.

Test system in one assay: not listed separately
Briefly: qHTS profiling for inhibitors of Plasmodium falciparum proliferation (AID 504749). Further: nearly all actives have a fitted effect of over 60% in size. As to conditions: P. falciparum in erythrocytes, SYBR Green DNA, 72 h; at 28.7 µM (top of the series); parasite line A. The method in brief:
(§1)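 P. falciparum-infected erythrocytes (0.3% parasitemia, 2.5% hematocrit) incubated with compound 72 h at 37 C, 5% CO2. Parasite DNA detected by SYBR Green after lysis, overnight at room temperature; normalised to 0.29 uM artemisinin and DMSO.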
In general terms: In qHTS, concentration-response curves come from the screen itself.
In the case of `N#CC(c1ccc(Cl)cc1)c1c(Cl)cc(-n2ncc(=O)[nH]c2=O)cc1Cl` (configuration not stated), the activity, negative = inhibition was -9.47%.
The same measure, in the same setting: the same measure for `COc1ccnc(CS(=O)c2nc3ccc(OC(F)F)cc3[nH]2)c1OC` (configuration not stated): -7.9%; for `CN1CCN2c3ncccc3Cc3ccccc3C2C1` (configuration not stated): -2.79%.
Still for that read-out and setting: the same measure for `COc1cc2c(cc1OC)CC(=O)N(CCCN(C)C[C@H]1Cc3cc(OC)c(OC)cc31)CC2`: -2.12%.
Regarding `CS(=O)(=O)c1ccc(C2=C(c3ccccc3)C(=O)OC2)cc1`, the activity, negative = inhibition was 0.606%.
The same measure, in the same setting: the same measure for `O=C(O)c1nc(=O)[nH]c(=O)[nH]1`: -16.8%; for `N#Cc1c(N(CC(=O)O)CC(=O)O)sc(C(=O)O)c1CC(=O)O`: 12.6%.

The assay is the same for the next values; noted with them: P. falciparum in erythrocytes, SYBR Green DNA, 72 h; at 28.7 µM (top of the series); parasite line B.
As to `N#CC(c1ccc(Cl)cc1)c1c(Cl)cc(-n2ncc(=O)[nH]c2=O)cc1Cl` (configuration not stated), the activity, negative = inhibition was -1.8%.
Same read-out and setting: the same measure for `COc1ccnc(CS(=O)c2nc3ccc(OC(F)F)cc3[nH]2)c1OC` (configuration not stated): -10.6%; for `CN1CCN2c3ncccc3Cc3ccccc3C2C1` (configuration not stated): 7.38%.
Same read-out and setting: with `COc1cc2c(cc1OC)CC(=O)N(CCCN(C)C[C@H]1Cc3cc(OC)c(OC)cc31)CC2` the figure was -3.25%.
On the same count and under the same terms, with `CS(=O)(=O)c1ccc(C2=C(c3ccccc3)C(=O)OC2)cc1` the figure was 18.5%; with `O=C(O)c1nc(=O)[nH]c(=O)[nH]1`, -28.2%.
Regarding `N#Cc1c(N(CC(=O)O)CC(=O)O)sc(C(=O)O)c1CC(=O)O`, the activity, negative = inhibition is 0.836%.

The test system of a further assay is 3D7. Described as above. Conditions: P. falciparum in erythrocytes, SYBR Green DNA, 72 h; series mostly up to 28.7 µM. The method in brief: as §1
Regarding `C=C1c2cccc(O)c2C(O)=C2C(=O)[C@@]3(O)C(O)=C(C(N)=O)C(=O)[C@@H](N(C)C)[C@@H]3[C@@H](O)[C@H]12`, the Potency result was “inactive”.
On the same count and under the same terms, with `N#CC(c1ccc(Cl)cc1)c1c(Cl)cc(-n2ncc(=O)[nH]c2=O)cc1Cl` (configuration not stated) the entry was “inactive”; with `COc1ccnc(CS(=O)c2nc3ccc(OC(F)F)cc3[nH]2)c1OC` (configuration not stated), “inactive”; with `CN1CCN2c3ncccc3Cc3ccccc3C2C1` (configuration not stated), “inactive”.
Same read-out and setting: the same measure for `COc1cc2c(cc1OC)CC(=O)N(CCCN(C)C[C@H]1Cc3cc(OC)c(OC)cc31)CC2`: “inactive”; for `CS(=O)(=O)c1ccc(C2=C(c3ccccc3)C(=O)OC2)cc1`: “inactive”; for `O=C(O)c1nc(=O)[nH]c(=O)[nH]1`: “inactive”.
Same read-out and setting: with `NS(=O)(=O)c1cc(Cl)c(Cl)c(S(N)(=O)=O)c1` the entry was “inactive”.
Regarding `N#Cc1c(N(CC(=O)O)CC(=O)O)sc(C(=O)O)c1CC(=O)O`, the Potency entry is “inactive”.

The subject of the next assay is 7G8. The assay is described as above. Conditions: P. falciparum in erythrocytes, SYBR Green DNA, 72 h; series mostly up to 28.7 µM. The method in brief:
as §1
As to `Clc1ccc(COC(Cn2ccnc2)c2ccc(Cl)cc2Cl)c(Cl)c1` (configuration not stated), the Potency was 0.708 µM (active).
On the same count and under the same terms, with `COc1ccnc(CS(=O)c2nc3ccc(OC(F)F)cc3[nH]2)c1OC` (configuration not stated) the entry was “inactive”; with `CN1CCN2c3ncccc3Cc3ccccc3C2C1` (configuration not stated), 11.2 µM (active).
Still for that read-out and setting: with `COc1cc2c(cc1OC)CC(=O)N(CCCN(C)C[C@H]1Cc3cc(OC)c(OC)cc31)CC2` the figure was 11.2 µM (active); with `CS(=O)(=O)c1ccc(C2=C(c3ccccc3)C(=O)OC2)cc1`, “inactive”.
Still for that read-out and setting: with `O=C(O)c1nc(=O)[nH]c(=O)[nH]1` the entry was “inactive”; with `N#Cc1c(N(CC(=O)O)CC(=O)O)sc(C(=O)O)c1CC(=O)O`, “inactive”.

A further assay relates to AA1029. The description is as above. As to conditions: P. falciparum in erythrocytes, SYBR Green DNA, 72 h; series mostly up to 28.7 µM. The method in brief:
as §1
As to `Clc1ccc(COC(Cn2ccnc2)c2ccc(Cl)cc2Cl)c(Cl)c1` (configuration not stated), the Potency was 4.47 µM (active).
As for `C=C1c2cccc(O)c2C(O)=C2C(=O)[C@@]3(O)C(O)=C(C(N)=O)C(=O)[C@@H](N(C)C)[C@@H]3[C@@H](O)[C@H]12`, the Potency entry was “inactive”.
Still for that read-out and setting: with `N#CC(c1ccc(Cl)cc1)c1c(Cl)cc(-n2ncc(=O)[nH]c2=O)cc1Cl` (configuration not stated) the entry was “inactive”; with `COc1ccnc(CS(=O)c2nc3ccc(OC(F)F)cc3[nH]2)c1OC` (configuration not stated), “inactive”; with `COc1cc2c(cc1OC)CC(=O)N(CCCN(C)C[C@H]1Cc3cc(OC)c(OC)cc31)CC2`, “inactive”.
Consider `CS(=O)(=O)c1ccc(C2=C(c3ccccc3)C(=O)OC2)cc1`, for which the Potency entry is “inactive”.
Still for that read-out and setting: the same measure for `O=C(O)c1nc(=O)[nH]c(=O)[nH]1`: “inactive”; for `NS(=O)(=O)c1cc(Cl)c(Cl)c(S(N)(=O)=O)c1`: “inactive”; for `N#Cc1c(N(CC(=O)O)CC(=O)O)sc(C(=O)O)c1CC(=O)O`: “inactive”.

The next assay deals with AS120. Described as above. As to conditions: P. falciparum in erythrocytes, SYBR Green DNA, 72 h; series mostly up to 28.7 µM. The method in brief: as §1
For the molecule `Clc1ccc(COC(Cn2ccnc2)c2ccc(Cl)cc2Cl)c(Cl)c1` (configuration not stated), the Potency is 2 µM (active).
The same measure, in the same setting: the same measure for `C=C1c2cccc(O)c2C(O)=C2C(=O)[C@@]3(O)C(O)=C(C(N)=O)C(=O)[C@@H](N(C)C)[C@@H]3[C@@H](O)[C@H]12`: “inactive”.
With `N#CC(c1ccc(Cl)cc1)c1c(Cl)cc(-n2ncc(=O)[nH]c2=O)cc1Cl` (configuration not stated), the Potency result is “inactive”.
Still for that read-out and setting: the same measure for `COc1ccnc(CS(=O)c2nc3ccc(OC(F)F)cc3[nH]2)c1OC` (configuration not stated): “inactive”.
As for `COc1cc2c(cc1OC)CC(=O)N(CCCN(C)C[C@H]1Cc3cc(OC)c(OC)cc31)CC2`, the Potency result is “inactive”.
The same measure, in the same setting: the same measure for `O=C(O)c1nc(=O)[nH]c(=O)[nH]1`: “inactive”; for `NS(=O)(=O)c1cc(Cl)c(Cl)c(S(N)(=O)=O)c1`: “inactive”; for `N#Cc1c(N(CC(=O)O)CC(=O)O)sc(C(=O)O)c1CC(=O)O`: “inactive”.
